Here are results for seven compounds from PubChem BioAssay (NCATS).

Inconclusive results are not listed. The source made the active and inactive calls. Calls come from the whole dose curve; as a rule, active = well fitted curve in the direction sought with a large enough effect; inconclusive = small, poorly fitted or top-dose-only effect, or another doubt; inactive = no such curve, though single readings can be large; an effect the other way counts as inactive or inconclusive.

The test system of experiment [1] is 7G8. Put plainly: qHTS profiling for inhibitors of Plasmodium falciparum proliferation (AID 504749). Note: nearly all actives have a fitted effect of over 60% in size. Note: potency is the fitted concentration of half-maximal effect. The conditions noted are these: P. falciparum in erythrocytes, SYBR Green DNA, 72 h; series mostly up to 28.7 µM. The essentials:
(§1)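 In a 72 h erythrocytic culture (37 C, humidified, 5% CO2) at 2.5% hematocrit and 0.3% starting parasitemia, compounds were tested; SYBR Green I in detergent lysis buffer stained parasite DNA overnight.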

For experiment [2], the system named is CP247. Described as above. To be noted: P. falciparum in erythrocytes, SYBR Green DNA, 72 h; series mostly up to 28.7 µM. The method, boiled down: as §1
Experiment [3] relates to SC27B. The description is as above. The conditions noted are these: P. falciparum in erythrocytes, SYBR Green DNA, 72 h; series mostly up to 28.7 µM. The method, boiled down: as §1
Experiment [4] concerns CP266. The experiment is described as above. The conditions noted are these: P. falciparum in erythrocytes, SYBR Green DNA, 72 h; series mostly up to 28.7 µM. The method, boiled down:
as §1

The subject of experiment [5] is CP291. The description is as above. The conditions noted are these: P. falciparum in erythrocytes, SYBR Green DNA, 72 h; series mostly up to 28.7 µM. The essentials: as §1
The subject of experiment [6] is DIV17. The experiment is described as above. To be noted: P. falciparum in erythrocytes, SYBR Green DNA, 72 h; series mostly up to 28.7 µM. The essentials:
as §1

Experiment [7] concerns DIV30. The description is as above. The conditions noted are these: P. falciparum in erythrocytes, SYBR Green DNA, 72 h; series mostly up to 28.7 µM. The essentials:
as §1

Experiment [8] relates to TAB165. Described as above. To be noted: P. falciparum in erythrocytes, SYBR Green DNA, 72 h; series mostly up to 28.7 µM. The essentials:
as §1

Experiment [9] can be described thus: S16 Schwann cell viability assay (CellTiter-Glo assay) (AID 624031).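 Note: native untransfected S16 rat Schwann cells; nearly all actives have a fitted effect of over 70% in size.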 The method, boiled down: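 Rat S16 Schwann cells without reporter constructs received compound or DMSO for 24 h at 37 °C under 5% CO2. Cellular ATP was then quantified by CellTiter-Glo luminescence, with vehicle wells defined as 0% activity and cell-free wells as reference.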
The subject of experiment [10] is 3D7. Put plainly: qHTS profiling for inhibitors of Plasmodium falciparum proliferation (AID 504749). Note: nearly all actives have a fitted effect of over 60% in size. Note: potency is the fitted concentration of half-maximal effect. To be noted: P. falciparum in erythrocytes, SYBR Green DNA, 72 h; series mostly up to 28.7 µM. The essentials:
as §1

The test system of experiment [11] is CP215. The description is as above. To be noted: P. falciparum in erythrocytes, SYBR Green DNA, 72 h; series mostly up to 28.7 µM. The method, boiled down:
as §1

The test system of experiment [12] is CP260. The experiment is described as above. The conditions noted are these: P. falciparum in erythrocytes, SYBR Green DNA, 72 h; series mostly up to 28.7 µM. The method, boiled down:
as §1

Experiment [13] relates to CP335. Described as above. The conditions noted are these: P. falciparum in erythrocytes, SYBR Green DNA, 72 h; series mostly up to 28.7 µM. The method, boiled down: as §1
For experiment [14], the system named is PC26. Described as above. The conditions noted are these: P. falciparum in erythrocytes, SYBR Green DNA, 72 h; series mostly up to 28.7 µM. The essentials:
as §1

Experiment [15] relates to CP191. The description is as above. The conditions noted are these: P. falciparum in erythrocytes, SYBR Green DNA, 72 h; series mostly up to 28.7 µM. The method, boiled down: as §1
Experiment [16] concerns P93_24. The description is as above. The conditions noted are these: P. falciparum in erythrocytes, SYBR Green DNA, 72 h; series mostly up to 28.7 µM. The essentials: as §1
Experiment [17] deals with PAD. The description is as above. The conditions noted are these: P. falciparum in erythrocytes, SYBR Green DNA, 72 h; series mostly up to 28.7 µM. The method, boiled down: as §1
Experiment [18] concerns TAB113. Described as above. The conditions noted are these: P. falciparum in erythrocytes, SYBR Green DNA, 72 h; series mostly up to 28.7 µM. The essentials: as §1

Turning to `C=C1CC2C3C=C(C)C4=CC(=O)CCC4(C)C3CCC2(C)[C@@]1(OC(C)=O)C(C)=O` (stereo partly drawn), in [1], the Potency is 12.6 µM (active). Further, the Potency entry in [2] and in experiment [3] was “inactive” in each case.

In the case of `C=C1CC[C@H](O)C/C1=C/C=C1\CCC[C@]2(C)[C@@H]([C@H](C)CCCC(C)(C)O)CC[C@@H]12`, the Potency in [1] was 10 µM (active); in experiment [2], 8.91 µM (active); in experiment [6], 15.1 µM (active); in experiment [7] it was 9.53 µM (active); in experiment [8], 12.6 µM (active). In addition, the Potency entry in experiment [4] and in experiment [5] was “inactive” in each case.

`C=C1CCC(O)C/C1=C/C=C1\CCC[C@]2(C)[C@@H]([C@H](C)/C=C/[C@H](C)C(C)C)CC[C@@H]12` (stereo partly drawn): the Potency entry in [9], in experiment [10], in experiment [11], in experiment [12], in experiment [4] and in experiment [5] was “inactive” in each case. Further, the Potency result in [13], in [6], in [7] and in experiment [14] was “inactive” throughout. In addition, the Potency in [1] was 10 µM (active).

In the case of `CC1=C(/C=C/C(C)=C\C=C\C(C)=C\C=C\C=C(C)\C=C\C=C(C)\C=C\C2=C(C)C[C@@H](O)CC2(C)C)C(C)(C)C[C@H](O)C1`, the Potency result in [9], in experiment [15], in experiment [11], in experiment [5] and in experiment [18] was “inactive” in each case. Moreover, the Potency was 1.26 µM (active) in experiment [1]; 10 µM (active) in [12]; 15.1 µM (active) in [13]; 13.5 µM (active) in [6]; 12.6 µM (active) in experiment [16]; 14.1 µM (active) in experiment [17]. The Potency in experiment [8] is 11.2 µM (active).

For the compound `C[C@@H]1CC2[C@@H]3C[C@H](F)C4=CC(=O)C(Cl)=C[C@]4(C)[C@@]3(F)[C@H](O)C[C@]2(C)[C@@]1(O)C(=O)CO` (stereo partly drawn), the Potency result in experiment [9], in experiment [10], in [11], in [4], in experiment [5] and in experiment [13] was “inactive” throughout. Also, the Potency entry in [7] and in experiment [3] was “inactive” each time. For the same compound, the Potency in [1] is 8.91 µM (active).

Regarding `COC(=O)C1[C@@H](OC)C(OC(=O)COc2ccc(OC)cc2)C[C@@H]2CN3CCc4c([nH]c5cc(OC)ccc45)[C@H]3C[C@H]12` (stereo partly drawn), the Potency result in experiment [9], in experiment [11] and in [4] was “inactive” throughout. Besides, the Potency in experiment [10] is 10 µM (active); in experiment [1] it was 7.94 µM (active); in [13], 12 µM (active); in experiment [6] it was 6.75 µM (active); in experiment [7], 8.49 µM (active); in experiment [16] it was 10 µM (active). The Potency in experiment [17] was 11.2 µM (active); in experiment [8], 12.6 µM (active).

Regarding `C=C1N[C@]2(C(=O)COC(C)=O)[C@@H](C[C@H]3[C@@H]4CCC5=CC(=O)C=C[C@]5(C)[C@H]4[C@@H](O)C[C@@]32C)O1`, the Potency entry in [9], in experiment [2], in experiment [4], in experiment [6] and in [17] was “inactive” in each case.
